Bioassay records from PubChem BioAssay.
Calpain2 inh = inhibitors of pig calpain II, primary screen, biochemical, fluorogenic peptide substrate, 1536-well | purified calpain II, 30 min | inhibition, % at 16 µM | actives 0.37% (n = 220,000) | AID 1236, 2008;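 active = inhibition above about 50%, limit read from the data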
HSV replic up = enhancers of HSV replication in host cells, fold increase, host cell viability | HSV replication augmentation in cells | maximum fold increase | actives 0.005% (n = 220,000); in the data active = maximum fold increase above about 1.5; inconclusive = no clear call, values can overlap the other calls; tested in PC3 cells
Efa HMGR inh = inhibitors of E. faecalis class II HMGR, primary screen, biochemical, Enterococcus faecalis; inhibition, % at 10 µM; HMG-CoA reductase (Enterococcus faecalis, mvaE); purified E. faecalis HMGR, NADPH absorbance 340 nm kinetic; actives 0.41% (n = 190,000);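 active = inhibition above a set limit, the median over all tested compounds plus 3 SD, cut at about 9.5% in these data; inconclusive = no clear call, values can overlap the other calls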;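 also: enzyme runs in reverse so mevalonate oxidation gives rising NADPH absorbance; 0% = complete reaction with DMSO and 100% = background rate lacking mevalonate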
ROMK mod = ROMK potassium channel modulators, primary screen, cell-based, thallium flux, MLSMR library | actives 2% (n = 130,000) | Tet-inducible ROMK, thallium flux fluorescence; actives lie on both sides | ATP-sensitive inward rectifier potassium channel 1 (Homo sapiens), P48048 | B-score at 10 µM;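 active = signal ratio slope over the read window, or its plate-corrected B-score, at least 3 SD from the plate mean, either direction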;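 also: B-score of the F/F0 ratio slope over 7 to 12 s after thallium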
Target sequence (P48048 whole entry, looked up): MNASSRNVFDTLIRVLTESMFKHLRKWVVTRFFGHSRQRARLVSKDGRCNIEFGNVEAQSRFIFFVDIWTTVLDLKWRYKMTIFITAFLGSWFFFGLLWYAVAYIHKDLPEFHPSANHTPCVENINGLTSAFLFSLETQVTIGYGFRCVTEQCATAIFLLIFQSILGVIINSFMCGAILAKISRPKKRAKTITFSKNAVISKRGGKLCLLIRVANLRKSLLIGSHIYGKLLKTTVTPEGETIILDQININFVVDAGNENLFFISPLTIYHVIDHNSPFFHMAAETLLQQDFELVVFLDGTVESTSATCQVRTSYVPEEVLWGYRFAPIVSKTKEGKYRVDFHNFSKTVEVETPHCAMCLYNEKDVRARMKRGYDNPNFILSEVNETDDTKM
Arbovirus inh = antivirals against arbovirus infection, primary screen, cell-based, full library, 10K replicate subset; inhibition, % at 10 µM; AID 1251, 2008; arbovirus infection cell-based antiviral screen; actives 0.37% (n = 200,000); in the data active = inhibition above about 30%
ROMK retest = ROMK channel modulator hit retest, confirmation, cell-based, thallium flux, duplicate, resupplied hits | normalized thallium flux (F/F0 slope) at 10 µM | actives 54% (n = 3,000) | AID 1917, 2009 | fluorescence ratio; active compounds read low | shares compounds with ROMK mod;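 active = Flux at 10 µM at least 3 SD below or above vehicle control mean in one or both replicates; inconclusive = no clear call, values can overlap the other calls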
Numbers without * were called inactive. Most compounds without a hit are left out; they make up all but 2.1% or so of the library.

How did Cc1cc(C)c2cc(C(=O)Nc3ccccc3)[nH]c2c1 do in these assays?
Calpain2 inh: 8.5; HSV replic up: inactive; ROMK retest: 0.0789

What do the screens show for `CC(C)CCNC(=O)CN(Cc1ccc2c(c1)OCO2)C(=O)Cn1nnc(-c2cccs2)n1`?
Calpain2 inh: 13.7; HSV replic up: inactive; Efa HMGR inh: -2.6; ROMK mod: -3.05*; Arbovirus inh: -6.5; ROMK retest: 0.0678*

How did O=C(NCCc1ccccc1F)C1CCCN1S(=O)(=O)c1ccc2ccccc2c1 (configuration not stated) do in these assays?
Calpain2 inh: -3.5; HSV replic up: inactive; Efa HMGR inh: -2.7; ROMK mod: -3.55*; Arbovirus inh: -2.6; ROMK retest: 0.0561*

What do the screens show for `O=C(CSc1nc2ccsc2c(=O)n1Cc1ccccc1)NCC1CCCO1` (configuration not stated)?
Calpain2 inh: -3.8; HSV replic up: inactive; Efa HMGR inh: -4.1; ROMK mod: 0; Arbovirus inh: -5.5

Results for CCN1CCN(Cc2c(O)ccc3c2O/C(=C\c2ccc(C)cc2)C3=O)CC1 ?
Calpain2 inh: inactive; HSV replic up: inconclusive; Efa HMGR inh: -3.7; ROMK mod: -5.67*; Arbovirus inh: 5.1; ROMK retest: 0.0402*

What do the screens show for `COc1ccccc1C(C)NCC(=O)Nc1c(F)cccc1F` (configuration not stated)?
Calpain2 inh: -20.4; HSV replic up: inactive; Efa HMGR inh: 0.7; ROMK mod: -1.09; Arbovirus inh: -2.3

How did C(=C\c1ccccn1)/c1cccnc1 do in these assays?
Calpain2 inh: -23.4; HSV replic up: inactive

Results for COc1ccc(-c2nc3ccccc3n2Cc2ccccc2)cc1 ?
Calpain2 inh: -21.7; HSV replic up: inactive; Efa HMGR inh: 0.8; ROMK mod: -0.583; Arbovirus inh: 1.3

What do the screens show for `CCn1ncc(N(C)N)c(Cl)c1=O`?
Calpain2 inh: -7.5; HSV replic up: inactive; Efa HMGR inh: 0.2; ROMK mod: 0.795; Arbovirus inh: -1.6

Results for Cc1cc(C)c2nc(N3CCCC(C(=O)NCCCN4CCOCC4)C3)sc2c1 (configuration not stated) ?
Calpain2 inh: -36.9; HSV replic up: inactive; Efa HMGR inh: -3.5; ROMK mod: -1.65; Arbovirus inh: 10.8

How did C=CCNC(=O)/C(C#N)=C\c1cc(Cl)c(OCC)c(OC)c1 do in these assays?
Calpain2 inh: 28.7; HSV replic up: inactive; Efa HMGR inh: -4.1; ROMK mod: -2.94*; Arbovirus inh: 1.2; ROMK retest: 0.044*

Results for Cc1cc2cc(CN(CCN(C)C)C(=S)NCc3ccco3)c(=O)[nH]c2cc1C ?
Calpain2 inh: -36.5; HSV replic up: inactive; Efa HMGR inh: -0.6; ROMK mod: -3.71*; Arbovirus inh: -14.1; ROMK retest: 0.0594*

How did O=C(c1cc(COc2c(F)cccc2F)on1)N1CCC(c2ccccc2F)C1 (configuration not stated) do in these assays?
Calpain2 inh: 27.6; HSV replic up: inactive; Efa HMGR inh: -5.8; ROMK mod: 0.129; Arbovirus inh: -11.6

How did CC/C(=N/Nc1ccc(Cl)cc1)c1cnnc(SC)n1 do in these assays?
Calpain2 inh: -1.3; HSV replic up: inactive; Efa HMGR inh: -2.0; ROMK mod: 0.148; Arbovirus inh: -6.4

Results for Cc1cc(C)c2c(N)c(C(=O)c3ccccc3)sc2n1 ?
Calpain2 inh: -124.1; HSV replic up: inactive; ROMK mod: 0.295

How did S=c1[nH]nc(Cc2ccc(Cl)cc2)o1 do in these assays?
Calpain2 inh: -5.3; HSV replic up: inactive

What do the screens show for `CCOc1cc(CNc2ccc3c(c2)OCCO3)cc(Br)c1OC`?
Calpain2 inh: 1.2; HSV replic up: inactive; Efa HMGR inh: -3.2; ROMK mod: 4.89*; Arbovirus inh: -7.0; ROMK retest: 0.0757

What do the screens show for `COc1ccc(OC)c(N(CC(=O)Nc2ccc3c(c2)OCO3)S(=O)(=O)c2ccccc2)c1`?
Calpain2 inh: -19.5; HSV replic up: inactive; Efa HMGR inh: -3.1; ROMK mod: -2.76*; Arbovirus inh: -7.1; ROMK retest: 0.0746

What do the screens show for `O=C(/C=C/c1ccco1)Nc1ccccn1`?
Calpain2 inh: 12.4; HSV replic up: inactive; Efa HMGR inh: -2.6; ROMK mod: 1.79*; Arbovirus inh: -12.7; ROMK retest: 0.0847

What do the screens show for `COc1cc(C(=O)Nc2ccc3oc(-c4cccnc4)nc3c2)cc(OC)c1OC`?
Calpain2 inh: -39.3; HSV replic up: inactive; Efa HMGR inh: 1.1; ROMK mod: -0.756; Arbovirus inh: 3.8; ROMK retest: 0.0791

Results for Cc1ccc(OCCCCNC2CCCC(C)C2C)c(C)c1 (configuration not stated) ?
Calpain2 inh: 39.1; HSV replic up: inactive; Efa HMGR inh: -0.7; Arbovirus inh: -32.6; ROMK retest: 0.0532*

What do the screens show for `Cc1sc2c(c1C)C(O)=C(C(=O)Nc1ccccc1)S(=O)(=O)N2C`?
Calpain2 inh: 6.7; HSV replic up: inactive

Results for Oc1c(Br)cc(Br)cc1C=NCc1ccccc1 ?
Calpain2 inh: -10.0; HSV replic up: inactive; Efa HMGR inh: -2.2; ROMK mod: 3.92*; Arbovirus inh: -2.0; ROMK retest: inconclusive

Results for O=S(=O)(NCc1ccco1)c1cccc2cccnc12 ?
Calpain2 inh: -8.5; HSV replic up: inactive; Efa HMGR inh: 0.1; ROMK mod: 1.33*; Arbovirus inh: 13.7; ROMK retest: 0.0789

What do the screens show for `Cc1cc(C)n(-c2nc3nonc3nc2Nc2cccc(C)c2C)n1`?
Calpain2 inh: -39.9; Efa HMGR inh: -4.6; ROMK mod: -3.89*; Arbovirus inh: 15.6; ROMK retest: 0.0534*

How did N#CCCN(CCN1CCCC1)S(=O)(=O)c1ccc(-c2ccc([N+](=O)[O-])cc2)cc1 do in these assays?
Calpain2 inh: -2.4; HSV replic up: inactive; Efa HMGR inh: -3.9; ROMK mod: -2.69; Arbovirus inh: -3.4

How did CN1C(=O)C2(OCC(COc3ccc(Cl)cc3)O2)c2ccccc21 (configuration not stated) do in these assays?
Calpain2 inh: -13.9; HSV replic up: inactive; Efa HMGR inh: -0.2; Arbovirus inh: 3.6; ROMK retest: 0.0781

What do the screens show for `N=c1n(Cc2ccccc2)c2ccccc2n1Cc1ccccc1`?
Calpain2 inh: -14.1; HSV replic up: inactive; Efa HMGR inh: 1.4; ROMK mod: -3.58*; Arbovirus inh: -1.7; ROMK retest: inconclusive

Results for O=C(Nc1cccc(N=Cc2cc(Cl)cc(Br)c2O)c1)c1ccco1 ?
Calpain2 inh: -26.4; HSV replic up: inactive; Efa HMGR inh: -0.2; ROMK mod: 4.08*; Arbovirus inh: -5.5; ROMK retest: 0.114*

What do the screens show for `O=C(O)c1ccc(N/N=C/C2=C(N3CCOCC3)C(=C\c3ccccc3)/CC2)cc1`?
Calpain2 inh: 16.8; HSV replic up: inactive; ROMK retest: 0.0451*
